Source: PubChem (National Center for Advancing Translational Sciences (NCATS))
Hits are enriched below; roughly 19% of the tested compounds scored in any of these assays.
DT40 TDP1 no CPT = qHTS for Inhibitors of human tyrosyl-DNA phosphodiesterase 1 (TDP1): qHTS in cells in absence of CPT; DT40 Tdp1-/- hTDP1 cells, no CPT, ATP luminescence, 48 h; Potency, µM (top dose mostly 46.2 µM), usual class: inhibitors; actives 15% (n = 420,000); AID 686978, 2013; note: nearly all actives have a fitted effect of over 55% in size
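Cells were dispensed at 400 per well, compounds added by pin tool, plates incubated ≥48 hr at 37 °C, then CellTiter-Glo added for 30 min at room temperature before luminescence reading. Line: DT40 Tdp1-/- complemented with hTDP1; camptothecin omitted.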
IL1B secr inh = inhibitors of inflammasome signaling (IL-1 beta secretion); THP-1 LPS/ATP IL-1B secretion, AlphaLISA, 16 h; hits give low values; activity change, % at 57.5 µM; actives 4.7% (n = 360,000); AID 743279; in the data active = activity change below about -50%; inconclusive = mostly about -30% to -49%
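THP-1 cells pretreated 1 hr with compounds (up to 57.5 uM final), then stimulated with LPS (250 ng/mL final) plus ATP (1.25 mM final); secreted IL-1B measured by AlphaLISA after 16 hr, decreased signal indicating inhibition.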
ASM inhibitor = inhibitors of human secretory acid sphingomyelinase; P17405; placental ASM, HMU-PC fluorogenic substrate, 60 min; Potency, µM (top dose mostly 57.5 µM), hits mostly inhibitors; actives 0.006% (n = 340,000); AID 504937
Target sequence (P17405 47-631 limits assumed): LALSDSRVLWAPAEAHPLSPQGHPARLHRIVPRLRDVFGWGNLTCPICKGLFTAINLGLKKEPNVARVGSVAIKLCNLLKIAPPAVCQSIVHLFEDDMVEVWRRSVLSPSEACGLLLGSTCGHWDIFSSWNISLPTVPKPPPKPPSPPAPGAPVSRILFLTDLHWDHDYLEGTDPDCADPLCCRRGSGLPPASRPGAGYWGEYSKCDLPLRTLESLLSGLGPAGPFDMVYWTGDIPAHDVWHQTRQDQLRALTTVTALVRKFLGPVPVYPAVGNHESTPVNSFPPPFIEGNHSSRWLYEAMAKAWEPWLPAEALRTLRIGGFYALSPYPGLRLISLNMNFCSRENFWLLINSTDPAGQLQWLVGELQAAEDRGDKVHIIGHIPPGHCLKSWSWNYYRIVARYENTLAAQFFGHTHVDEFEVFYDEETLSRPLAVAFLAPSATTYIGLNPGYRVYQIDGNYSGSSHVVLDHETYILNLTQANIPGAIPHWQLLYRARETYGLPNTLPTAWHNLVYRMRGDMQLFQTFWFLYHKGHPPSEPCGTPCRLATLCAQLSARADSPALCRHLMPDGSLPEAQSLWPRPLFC
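Human placenta-derived ASM enzyme was preincubated with compound for 10 minutes at room temperature, then given fluorogenic substrate HMU-PC0 (9 uM final) for 60 minutes at 37 °C; a pH 10 stop preceded fluorescence reading at Ex 386/Em 447 nm.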
TGFb SMAD3 inh = TGF-b pathway inhibition; actives 1.2% (n = 410,000); AID 588855; HepG2 CAGA-GFP TGF-b/SMAD3 reporter, GFP fluorescence, 18 h; TGF-beta stimulated, 500 pg/mL final; Potency, µM (highest dose often 46.1 µM), hits mostly inhibitors; note: nearly all actives have a fitted effect of over 65% in size
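Inhibition was scored as loss of TGF-beta-induced (500 pg/mL final, 18 hours, 37 degrees C) GFP in HEPG2 cells carrying a CAGA-GFP reporter, in DMEM with 1% FBS. Well GFP was summed per cell; Activity was normalised to unstimulated and stimulated DMSO wells, then concentration-response fitting.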
TDP1 cell CPT = DT40-hTDP1 cell growth loss with CPT; chicken DT40 Tdp1-/-;hTDP1 cells + 20 nM CPT, ATP luminescence, 48 h; actives 12% (n = 420,000); Potency, µM (highest dose often 46.2 µM), hits mostly inhibitors; note: nearly all actives have a fitted effect of over 55% in size
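Cell growth measured by CellTiter-Glo luminescence after a minimum 48 h, 37 C compound exposure with 20 nM CPT in Tdp1-knockout DT40 cells stably expressing hTDP1, seeded 400/well; qHTS titration format.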
HepG2 tox = HepG2 cytotoxicity, counter-screen for TGF-b inhibitors. Potency, µM (top dose mostly 46.1 µM), hits mostly cytotoxic. actives 0.76% (n = 410,000). HepG2 CAGA-GFP viability, ATP luminescence, 18 h
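CellTiter-Glo luminescence gave cytotoxicity after 18 hours at 37 degrees C. The cells were HepG2 CAGA-GFP in 1% FBS DMEM, stimulated with 500 pg/mL TGF-beta after compound addition. %Activity was normalised to no-cell wells (complete cell-killing) and DMSO (no toxicity), and curves were fitted and classified.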
Numbers stand for hits; 0 = inactive; ? = inconclusive; - = not tested or not shown; [ ] = remark or other dose. Unless noted, calls come from the whole dose curve; as a rule, active = well fitted curve in the direction sought with a large enough effect; inconclusive = small, poorly fitted or top-dose-only effect, or another doubt; inactive = no such curve, though single readings can be large; an effect the other way counts as inactive or inconclusive.

SMILES | DT40 TDP1 no CPT | IL1B secr inh | ASM inhibitor | TGFb SMAD3 inh | TDP1 cell CPT | HepG2 tox
COc1cc(NC(=O)COc2ccc(Cl)cc2)ccc1NC(=O)C(C)C | ? | 0 | 0 | 0 | ? | 0
O=C(O)C1CCN(S(=O)(=O)c2cccc3nonc23)CC1 | 0 | 0 | 0 | 0 | 0 | 0
COc1ccc(NC(=O)N2CCC(C(=O)c3ccc(F)cc3)CC2)cc1 | ? | 0 | 0 | 0 | ? | 0
Cc1cc(C)nc(SCC(=O)c2c(N)n(C)c(=O)n(C)c2=O)n1 | 0 | 0 | 0 | 0 | 0 | 0
COc1ccccc1N(CC(=O)NCCC1=CCCCC1)S(=O)(=O)c1ccccc1 | ? | 0 | 0 | 0 | ? | 0
CCOC(=O)c1sc2ncnc(N3CCN(CC)CC3)c2c1C | ? | 0 | 0 | 0 | 0 | 0
O=C(O)c1ccc(Oc2ccc(C(F)(F)F)cn2)cc1 | 0 | 0 | 0 | 0 | 0 | 0
CCCCC[n+]1ccn(C2=C([O-])c3ccccc3C(=O)/C2=N\S(=O)(=O)c2ccc(Cl)cc2)c1 | 2.91µM | 0 | 0 | 3.16µM | 4.61µM | 3.55µM
CCc1ccc(NC(=O)N2CCOc3ccc(Cl)cc32)cc1 | 13µM | - | - | 0 | 0 | 0
COc1cc(NC(=O)c2cc(C)nc3ccccc23)cc(OC)c1OC | 0 | 0 | 0 | 0 | 0 | 0
CCOc1ccc(-n2c(=O)c3c(C)c(C)sc3n(CC(=O)c3ccccc3)c2=O)cc1 | 16µM | - | - | 0 | 13µM | 0
CN1CCCc2cc(/C=C/c3ccnc4ccccc34)ccc21 | 14µM | - | - | 0 | 11µM | 0
O=C(O)CCCCCNc1ccc2nsnc2c1[N+](=O)[O-] | 0 | 0 | 0 | 0 | 0 | 0
CC(C)C(NS(=O)(=O)c1cccs1)C(=O)NCc1ccccc1 (stereo unspecified) | 0 | 0 | 0 | 0 | 0 | 0
CN1C[C@@H]2C(c3ccccc3)C3(c4ccccc4)CC2(C3)[C@H]1c1ccccc1 (stereo partly specified) | ? | 0 | 0 | 0 | 26µM | 0
CCOC(=O)CN1C(=O)N[C@@H](c2cccc(C(F)(F)F)c2)C(C(=O)OC)=C1C | 0 | 0 | 0 | 0 | 0 | 0
CCOc1ccc(N2CC(NC(=O)C3CCCC3)CC2=O)cc1 (stereo unspecified) | 0 | - | - | 0 | 0 | 0
Cc1cccn2c(=O)c3cc(C(=O)NC(C)c4ccccc4)c(=N)n(CCOCCO)c3nc12 (stereo unspecified) | 26µM | - | - | 0 | 23µM | 0
CSc1ncc(Cl)c(C(=O)Nc2ccc(S(=O)(=O)N3CCC(C)CC3)cc2)n1 | 23µM | - | - | ? | 23µM | 0
C(=C\c1ccc2ccccc2n1)/c1cccnc1 | 16µM | - | - | 0 | 22µM | 0
COc1ccc(C(C)=O)cc1COC(=O)CCNS(=O)(=O)c1ccc(C)c(C)c1 | 0 | 0 | 0 | 0 | 0 | 0
CCCC(=O)N(c1ccc2oc(=O)sc2c1)S(=O)(=O)c1ccccc1 | 21µM | 0 | 0 | 0 | ? | 0
NS(=O)(=O)c1ccc(NC(=O)CN2CCc3ccccc3C2)cc1 | 0 | 0 | 0 | 0 | 0 | 0
COCC(=O)Nc1cc(C(=O)N2CCCOc3c(cccc3OC)C2)c2c(c1)nc(C1CCC1)n2C | 0 | - | - | - | 0 | -
O=C(Nc1ccccc1)N1CC[C@@]2(CCCN(C(=O)c3cccc(F)c3)C2)C1 | 0 | - | - | - | 0 | -
SMILES | DT40 TDP1 no CPT | IL1B secr inh | ASM inhibitor | TGFb SMAD3 inh | TDP1 cell CPT | HepG2 tox
Cc1ccc(S(=O)(=O)N2CCCCC2c2cccnc2)c(C)c1C (stereo unspecified) | 23µM | 0 | 0 | ? | ? | 0
CCCOc1ccc(-c2c(C(=O)N/N=C/c3ccccc3OCC)nnn2-c2nonc2N)cc1 | ? | 0 | 0 | 0 | 0 | 0
O=C(NCCc1ccccc1)c1c2c(nc3ccccc13)C(=O)N(C1CCCCC1)C2 | 18µM | - | - | 0 | 12µM | 0
CCc1ccc(NC(=O)C(CC)n2c(=O)c(C(F)(F)F)nc3ccccc32)cc1 (stereo unspecified) | ? | - | - | 0 | ? | 0
O=C(C1=C[C@H](c2csc3ccccc23)C[C@H](OCc2ccc(CO)cc2)O1)N1CCCCCCC1 | 21µM | 0 | 0 | ? | ? | 0
O=C(NN=Cc1ccc(N2CCOCC2)s1)c1ccc([N+](=O)[O-])cc1 | 18µM | ? | 0 | 0 | ? | 0
CC(C)(C)S(=O)(=O)c1cnc(-c2ccc(Cl)cc2)nc1N | 0 | 0 | 0 | 0 | 0 | 0
O=C(Cc1ccc(F)cc1)N1CCC(CC2CC(c3ccc(Cl)cc3)=NO2)(C(=O)NCC2CCCCC2)CC1 (stereo unspecified) | ? | -55 | 0 | 0 | ? | 0
Cc1ccc(CCNc2nc3c(S(=O)(=O)c4ccccc4)nnn3c3ccsc23)cc1 | ? | - | - | 0 | 0 | 0
CC(C)(C)OC(=O)N1CCC(CC2CC(c3ccccc3)=NO2)(C(=O)NCc2ccccc2)CC1 (stereo unspecified) | ? | 0 | 0 | ? | ? | 0
Cc1cc(/C=C2\C(=O)NN(c3ccccc3)C2=O)c(C)n1-c1ccccc1O | 15µM | 0 | 0 | ? | ? | 0
Cc1ccc(NC(=O)c2ccccc2-c2ccc(C(F)(F)F)cc2)cc1S(=O)(=O)N1CCOCC1 | 15µM | 0 | 0 | 0 | ? | 0
Cc1cc2nc(-c3ccccc3)c(Cc3ccccc3)n2c(C)c1Br | ? | 0 | - | ? | 23µM | 0
O=C(/C=C/c1cccs1)NCc1ccc2c(c1)OCO2 | 0 | 0 | 0 | 0 | 0 | 0
CCOC(=O)c1c(C)[nH]c(C)c1S(=O)(=O)N1CCCC(C(=O)N2CCN(c3ccc(Cl)cc3)CC2)C1 (stereo unspecified) | ? | - | - | ? | 16.4µM | 0
COc1cc(CN2CC(=O)N(c3ccc(C)c(Cl)c3)C2=S)cc(OC)c1OC | 21µM | 0 | 0 | 0 | ? | 0
CCOc1ccc(S(=O)(=O)N2CCN(C(=O)c3cc4ccccc4o3)CC2)cc1 | 21µM | ? | 0 | ? | 21µM | 0
O=C1COc2ccc(C(=O)COC(=O)c3cc(S(=O)(=O)N4CCOCC4)ccc3F)cc2N1 | 0 | -70 | 0 | 0 | 0 | 0
COc1ccccc1CN1CCC2(CCC(CNC(=O)c3ccccc3N(C)C)O2)CC1 (stereo unspecified) | ? | - | - | - | 0[9.04 µM] | -
Cc1ccc(S(=O)(=O)Nc2cnc3ccccc3c2)cc1 | ? | 0 | 0 | ? | ? | 0
